Screens: PubChem BioAssay, The Scripps Research Institute Molecular Screening Center
Sampled rows, rich in hits. Any-hit rate of the full collection: about 3.5%.
TEAD-YAP inh: TEAD-YAP interaction inhibition | inhibition, % at 9.12 µM | HEK-TIYL cells, TEAD-Gal4/YAP UAS-luciferase luminescence | actives 1.4% (n = 640,000); in the data active means inhibition above about 32%
MITF inh: inhibitors of human MITF; AID 1259374; actives 0.91% (n = 650,000); O75030; AlphaScreen MITF homodimerization, bead proximity signal; inhibition, % at 2.6 µM; in the data active means inhibition above about 50%
GPR151 activ: activates the human receptor GPR151 | activation, % at 11.2 µM | Q8TDV0 | actives 1% (n = 650,000) | PathHunter beta-arrestin GPR151 cells, luminescence; in the data active means activation above about 4.9%
FBW7 act: human FBW7 E3 ligase activation, primary screen | normalized activity (activation), % at 26.1 µM | actives 0.13% (n = 650,000) | Q969H0 | AlphaScreen FBW7–phospho-cyclin E peptide binding, activator screen | AID 1259310; in the data active means normalized activity above about 1.9%;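 further: purified mutant Fbw7 with reduced substrate affinity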
Target sequence (Q969H0 whole entry, looked up): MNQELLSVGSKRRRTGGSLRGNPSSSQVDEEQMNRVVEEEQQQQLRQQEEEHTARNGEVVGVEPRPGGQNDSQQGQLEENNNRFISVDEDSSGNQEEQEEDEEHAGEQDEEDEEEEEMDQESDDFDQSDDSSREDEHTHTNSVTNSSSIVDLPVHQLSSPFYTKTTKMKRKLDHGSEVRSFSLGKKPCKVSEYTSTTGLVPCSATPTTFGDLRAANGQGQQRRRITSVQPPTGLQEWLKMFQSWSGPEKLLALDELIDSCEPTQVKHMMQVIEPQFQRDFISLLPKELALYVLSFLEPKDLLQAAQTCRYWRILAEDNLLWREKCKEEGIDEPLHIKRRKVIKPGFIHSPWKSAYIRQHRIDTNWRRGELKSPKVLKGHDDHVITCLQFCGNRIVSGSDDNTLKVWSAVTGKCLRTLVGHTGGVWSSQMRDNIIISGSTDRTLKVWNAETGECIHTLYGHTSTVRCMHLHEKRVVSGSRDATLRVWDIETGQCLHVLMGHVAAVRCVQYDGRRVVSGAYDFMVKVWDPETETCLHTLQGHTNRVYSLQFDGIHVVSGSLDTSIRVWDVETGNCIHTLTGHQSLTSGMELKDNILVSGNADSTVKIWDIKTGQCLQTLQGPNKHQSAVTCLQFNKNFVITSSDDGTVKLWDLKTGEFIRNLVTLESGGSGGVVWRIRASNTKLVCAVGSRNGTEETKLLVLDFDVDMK
Each line names hits and unclear results; the compound was inactive in the other large screens.

CCCCOc1ccc(S(=O)(=O)n2cnc3cc(C)c(C)cc32)cc1	TEAD-YAP inh 48
COc1cc(-c2cn[nH]c2)cc2c(=O)[nH]c([C@@H](N)Cc3cccc(F)c3)nc12	TEAD-YAP inh 67.8
CC1CN2c3ccccc3C(C)(C)C2(/C=C/c2ccc(N(C)C)cc2)NC1=O (stereo unspecified)	TEAD-YAP inh 38.9
C(=N\n1cnnc1)/c1cccc(OCc2cccc3ccccc23)c1	TEAD-YAP inh 50
CN(C)c1ccc(C(=C2C=CC(=[N+](C)C)C=C2)c2ccc(N(C)C)cc2)cc1	TEAD-YAP inh 89, MITF inh 92
CCOc1ccc2cc(-c3ccccn3)c(=N)oc2c1	TEAD-YAP inh 59
CCCCNC(=O)N1CCCC(CNC(=O)c2cccc(C(F)(F)F)c2)C1 (stereo unspecified)	none
Oc1ccc(Br)cc1CN1CCN(Cc2cccnc2)CC1	MITF inh 67
CCOC(=O)/C(C(C)=O)=C(\C=C\N(C)C)N(C)C	none
O=C1CCCN1CCCNc1nc(Nc2cnccn2)nc2c1ncn2C1CCCCC1	TEAD-YAP inh 34.9
CC1CC(C)CN(C(=O)COc2ccc3c(c2)C(=O)CC(C)(C)O3)C1 (stereo unspecified)	none
CCOC(=O)N1CCc2c(sc(NCc3ccccn3)c2C(=O)Nc2ccc(OC)cc2OC)C1	TEAD-YAP inh 48
CCc1ccc(C(=O)N/N=C/c2cc(Br)c(O)c(Br)c2O)nc1	TEAD-YAP inh 72, MITF inh 67
Oc1cccc(/C=C/c2ccc3cccc(O)c3n2)c1	TEAD-YAP inh 47.4
Cn1c(/C=N/Nc2nc3ccccc3[nH]2)nc2ccccc21	TEAD-YAP inh 40
c1cnc2ccc(Nc3nc(Nc4ccc5c(c4)OCO5)c4ncn(-c5ccsc5)c4n3)cc2c1	TEAD-YAP inh 45, FBW7 act 8.5
COC(=O)C(N)(c1cc(OC)c(O)c(OC)c1)C(F)(F)F (stereo unspecified)	none
COc1ccc(/C=C2/SC(=Nc3ccccc3Cl)NC2=O)cc1	TEAD-YAP inh 37
Cc1cc(C(=O)CSc2nnc3ccccn23)c(C)n1C1CCCCC1	TEAD-YAP inh 60
CC(C)(C)c1ccc(Oc2c(C(F)(F)F)oc3cc(O)ccc3c2=O)cc1	TEAD-YAP inh 88
O=C(NCCN1CCOCC1)c1cccc(C(=O)NCCN2CCOCC2)c1	none
Cc1ccccc1NC(=O)c1cnn2ccccc12	none
O=C(CSc1nc2ccccc2[nH]1)Nc1ccc(Br)cn1	TEAD-YAP inh 76
COc1cc(/C=C2\SC(=NCc3ccccc3)N(Cc3ccccc3)C2=O)ccc1OCc1cccc(C)c1	none
O=C(c1ccc2c(=O)n(CCc3ccccc3)c(SCc3cccc([N+](=O)[O-])c3)nc2c1)N1CCCC1	none
Cn1c(-c2ccccc2)cn2c3ccccc3nc12	none
Cc1c(C(=O)O)ccc2c1N[C@@H](c1ccc(F)cc1)[C@H]1CC=C[C@@H]21	MITF inh 64
CCOC(=O)c1c(NC(=O)CSc2nnc(CNC(=O)Cc3ccc(OC)cc3)n2-c2cccc(Cl)c2)sc2c1CCCC2	none
Cc1ccc(C2(O)CC3CCC(C2)N3c2cc(C)nc(N)n2)cc1 (stereo unspecified)	none
Brc1cccc(/C=N/n2cnnc2)c1	TEAD-YAP inh 91
COc1ccc(-n2nc(C(=O)NCC(=O)NCCc3ccc(OC)c(OC)c3)c3ccccc3c2=O)cc1	none
CCOc1ccc(-c2cc(C(=O)N/N=C/c3ccc(F)cc3)[nH]n2)cc1	TEAD-YAP inh 40.8
O=C1CCCC2=C1C(c1cccc(O)c1)NC(=S)N2 (stereo unspecified)	TEAD-YAP inh 65
COc1ccc(NS(=O)(=O)c2cc(Br)cc3c2N(C(C)=O)CC3)cc1	TEAD-YAP inh 44.2
COc1ccc(NC(=O)CSc2nc3ccccc3o2)cc1OC	TEAD-YAP inh 33
COC(=O)c1ccccc1Sc1c(-c2ccccc2)nc2ncccn12	TEAD-YAP inh 45
Cc1cc(C)c(C)c(S(=O)(=O)N2CCC(C(=O)N3CCC(C(N)=O)CC3)CC2)c1C	none
CCc1ccccc1NC(=O)c1ccc(N2CCCCCC2)c([N+](=O)[O-])c1	none
CCNC(=O)CCCc1nc(-c2ccccc2Cl)no1	TEAD-YAP inh 36
CC(=O)c1sc2c(c1N)c(=O)[nH]c(=O)n2Cc1cccs1	none
O=c1c2ccccc2cnn1-c1ccc(Cl)c(Cl)c1	none
Nc1nc(Nc2cnccn2)nc2c1ncn2-c1ccsc1	TEAD-YAP inh 43
COc1ccc(-c2cncc3ccc(C(=O)N[C@H](C)c4ccccc4)nc23)cc1	TEAD-YAP inh 61
Cc1ccc(C(=O)O)cc1NC(=O)c1cccc(C(=O)Nc2cc(C(=O)O)ccc2C)c1	none
O=C(c1cnc(N2CCN(c3ccccn3)CC2)c2ccccc12)N1CCN(Cc2ccc3c(c2)OCO3)CC1	TEAD-YAP inh 57
c1ccc2c(NC3CCCCC3)nc(CN3CCSCC3)nc2c1	none
Cc1c(C(=O)OCC(=O)c2ccccc2Cl)cccc1[N+](=O)[O-]	none
CCOC(=O)c1ccccc1NC(=O)CN1C(=O)C(C)N(c2ccc(C)cc2)C1=O (stereo unspecified)	TEAD-YAP inh 46
CN(C)c1ccc(Nc2c([N+](=O)[O-])c(=O)oc3ccccc23)cc1	TEAD-YAP inh 53
CCC(C)Nc1nc(-c2c[nH]c3ccccc23)cs1 (stereo unspecified)	FBW7 act 3.9
COc1ccc(C2C(C#N)=C(N)Oc3c2sc2ccccc32)c2ccccc12 (stereo unspecified)	none
COc1cc(C(=O)NN2C(=O)c3ccccc3C2=O)cc(OC)c1OC	TEAD-YAP inh 52
Cc1nc2ccccn2c1-c1csc(Nc2ccc(Cl)cc2)n1	TEAD-YAP inh 44
CC(C)c1ccc(N/C=C/C(=O)c2ccco2)cc1	TEAD-YAP inh 78
Cc1sc2ncnc(SCc3cc(=O)oc4cc(O)c(O)cc34)c2c1C	MITF inh 64
C=CCn1c(=NC(=O)CSCC(=O)N2CCOCC2)sc2cc(C)ccc21	none
NC(=O)c1c(Cl)nsc1Cl	TEAD-YAP inh 65
O=C(N/N=C/c1ccccc1O)/C(=C/c1ccccc1)NC(=O)c1ccccc1	none
N[C@@H](Cc1ccccc1)c1nc2ccc(-c3cn[nH]c3)cc2c(=O)[nH]1	TEAD-YAP inh 75.0
O=C(Nc1ccc(-c2cscn2)cc1)C1CCCN(CCCn2cccn2)C1 (stereo unspecified)	none
CCN1/C(=C/c2sc3ccccc3[n+]2CCO)Sc2ccccc21	TEAD-YAP inh 38
COc1ccc(-c2csc(NC(=O)c3ccc(S(=O)(=O)N4CC(C)OC(C)C4)cc3)n2)c(OC)c1 (stereo unspecified)	TEAD-YAP inh 32.3
Oc1ccc(-c2nc(-c3ccc(Br)cc3)no2)cc1	TEAD-YAP inh 50
ClCc1nc2cc3ccccc3cc2[nH]1	TEAD-YAP inh 40
NC(=O)COC(=O)COc1c(I)cc(Cl)c2cccnc12	none
CN(/N=C/c1ccc([N+](=O)[O-])cc1)C1=NS(=O)(=O)c2ccccc21	none
O=C(N1CCOCC1)N1CCN(S(=O)(=O)N2CCCC2)CC1	none
CN1CCCN(C(=O)C2CC23CCN(Cc2ccc(N(C)c4ccccc4)cc2)CC3)CC1 (stereo unspecified)	none
CC(=O)N(C1=C(N2CCCC2)C(=O)c2ccccc2C1=O)c1ccc(F)c(F)c1	none
O=C(O)CCCCCN1C(=O)CSC1=S	TEAD-YAP inh 32.5
